Assay results: PMC7862700, “An all-to-all approach to the identification of sequence-specific readers for epigenetic DNA modifications on cytosine”

Tests used:
Assay in all cases: DAPPL (digital affinity profiling via proximity ligation, sequencing); 10 mM Tris-HCl pH 7.5, 50 mM NaCl, 1 mM DTT, 4% glycerol, room temperature, 30 min; GST-TFs on glutathione beads, 16-mer random dsDNA library, 0.1% formaldehyde crosslink after washing; high values mean tight binding
Conditions in all cases: protein: recombinant; tags: N-terminal GST; dsDNA, one strand shown
[1] = target: T1, FLI1 (Homo sapiens, UniProt Q01543 1-452)
T1 sequence: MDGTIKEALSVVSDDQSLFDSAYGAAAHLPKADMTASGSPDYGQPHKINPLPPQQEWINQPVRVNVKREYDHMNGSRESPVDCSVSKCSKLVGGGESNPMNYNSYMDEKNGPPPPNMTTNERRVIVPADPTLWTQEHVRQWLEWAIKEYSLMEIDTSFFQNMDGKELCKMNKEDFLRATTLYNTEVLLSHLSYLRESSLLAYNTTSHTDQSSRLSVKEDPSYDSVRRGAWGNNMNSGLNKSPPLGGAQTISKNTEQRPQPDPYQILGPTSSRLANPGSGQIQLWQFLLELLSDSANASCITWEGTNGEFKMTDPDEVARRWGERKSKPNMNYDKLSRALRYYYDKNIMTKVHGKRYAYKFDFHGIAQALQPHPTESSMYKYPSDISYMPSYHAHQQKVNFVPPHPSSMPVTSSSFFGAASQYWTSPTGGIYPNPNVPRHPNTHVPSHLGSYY
Procedure, shortened: (§1)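 Human transcription factors carrying a GST fusion were produced in yeast, bound to glutathione beads, tagged with DNA barcodes and pooled together with a tag-only sample. Each pool was held with 200 nmole of a random double-stranded 16-mer DNA library in Tris/NaCl/DTT/glycerol buffer for 30 min at room temperature, then washed, crosslinked in 0.1% formaldehyde, proximity-ligated with BsaI/T4 ligase (1 h, 37 °C), PCR-amplified and sequenced on an Illumina NextSeq500. Binding signal is the read frequency of each hexamer for a given factor divided by its frequency in the tag-only sample.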

[2] = target: T2, ELK1 (Homo sapiens, UniProt P19419 1-428)
T2 sequence: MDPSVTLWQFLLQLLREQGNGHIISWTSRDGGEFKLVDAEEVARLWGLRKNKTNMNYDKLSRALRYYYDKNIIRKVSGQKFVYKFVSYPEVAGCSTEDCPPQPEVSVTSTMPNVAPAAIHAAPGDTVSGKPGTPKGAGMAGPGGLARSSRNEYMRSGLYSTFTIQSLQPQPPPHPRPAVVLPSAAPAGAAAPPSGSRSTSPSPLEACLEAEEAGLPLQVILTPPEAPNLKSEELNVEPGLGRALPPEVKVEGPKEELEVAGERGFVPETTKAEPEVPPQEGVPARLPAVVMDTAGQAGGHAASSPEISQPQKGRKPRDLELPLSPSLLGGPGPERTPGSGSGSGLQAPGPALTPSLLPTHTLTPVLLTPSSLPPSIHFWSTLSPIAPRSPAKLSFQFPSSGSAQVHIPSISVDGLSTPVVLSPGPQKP
Procedure, shortened: as §1

[3] = target: T3, GABPA (Homo sapiens, UniProt Q06546 1-454)
T3 sequence: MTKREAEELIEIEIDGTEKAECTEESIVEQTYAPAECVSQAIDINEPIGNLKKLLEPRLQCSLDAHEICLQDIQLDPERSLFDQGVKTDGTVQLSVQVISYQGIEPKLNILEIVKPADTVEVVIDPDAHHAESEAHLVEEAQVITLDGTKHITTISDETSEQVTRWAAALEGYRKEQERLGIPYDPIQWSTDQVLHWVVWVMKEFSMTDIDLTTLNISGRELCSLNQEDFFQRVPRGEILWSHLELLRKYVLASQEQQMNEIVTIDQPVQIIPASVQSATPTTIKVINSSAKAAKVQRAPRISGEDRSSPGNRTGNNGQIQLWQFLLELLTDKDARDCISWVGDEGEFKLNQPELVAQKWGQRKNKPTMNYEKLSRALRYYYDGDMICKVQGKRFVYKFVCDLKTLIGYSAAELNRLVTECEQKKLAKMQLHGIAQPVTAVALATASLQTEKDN
Procedure, shortened: as §1

[4] = target: T4, ERG (Homo sapiens, UniProt P11308 1-479)
T4 sequence: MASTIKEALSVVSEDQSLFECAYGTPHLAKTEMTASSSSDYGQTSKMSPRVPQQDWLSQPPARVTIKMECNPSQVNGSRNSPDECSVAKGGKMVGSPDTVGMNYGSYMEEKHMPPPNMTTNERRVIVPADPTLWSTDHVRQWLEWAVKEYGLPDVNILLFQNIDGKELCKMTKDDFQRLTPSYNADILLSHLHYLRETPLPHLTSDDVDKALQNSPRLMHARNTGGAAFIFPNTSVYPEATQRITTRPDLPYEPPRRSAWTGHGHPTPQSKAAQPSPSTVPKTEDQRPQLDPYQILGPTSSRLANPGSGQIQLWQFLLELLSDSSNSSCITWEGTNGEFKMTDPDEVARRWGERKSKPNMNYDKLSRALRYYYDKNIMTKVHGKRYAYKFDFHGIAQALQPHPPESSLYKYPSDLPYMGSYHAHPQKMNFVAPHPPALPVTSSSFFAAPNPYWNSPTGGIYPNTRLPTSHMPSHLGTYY
Procedure, shortened: as §1

[5] = target: ELF1 (Homo sapiens, UniProt P32519 1-619)
ELF1, sequence (P32519 whole entry): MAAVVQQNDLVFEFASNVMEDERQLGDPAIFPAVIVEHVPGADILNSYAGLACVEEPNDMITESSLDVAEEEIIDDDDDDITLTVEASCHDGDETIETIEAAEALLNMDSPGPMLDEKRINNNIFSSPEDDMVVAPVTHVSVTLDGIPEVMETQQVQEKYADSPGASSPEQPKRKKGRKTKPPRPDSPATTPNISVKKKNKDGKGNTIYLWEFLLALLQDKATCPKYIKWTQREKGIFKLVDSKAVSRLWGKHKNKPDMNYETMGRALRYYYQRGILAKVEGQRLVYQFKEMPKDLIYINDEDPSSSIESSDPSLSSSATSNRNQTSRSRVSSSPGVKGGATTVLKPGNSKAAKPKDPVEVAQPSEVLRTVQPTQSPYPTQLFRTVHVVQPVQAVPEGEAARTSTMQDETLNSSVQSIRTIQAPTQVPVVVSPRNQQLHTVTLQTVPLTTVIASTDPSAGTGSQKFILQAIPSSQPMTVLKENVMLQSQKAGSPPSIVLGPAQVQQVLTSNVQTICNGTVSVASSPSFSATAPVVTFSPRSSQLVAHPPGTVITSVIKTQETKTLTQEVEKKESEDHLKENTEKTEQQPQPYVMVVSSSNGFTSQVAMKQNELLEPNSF
Procedure, shortened: as §1

[6] = target: T5, EHF (Homo sapiens, UniProt Q9NZC4 1-300)
T5 sequence: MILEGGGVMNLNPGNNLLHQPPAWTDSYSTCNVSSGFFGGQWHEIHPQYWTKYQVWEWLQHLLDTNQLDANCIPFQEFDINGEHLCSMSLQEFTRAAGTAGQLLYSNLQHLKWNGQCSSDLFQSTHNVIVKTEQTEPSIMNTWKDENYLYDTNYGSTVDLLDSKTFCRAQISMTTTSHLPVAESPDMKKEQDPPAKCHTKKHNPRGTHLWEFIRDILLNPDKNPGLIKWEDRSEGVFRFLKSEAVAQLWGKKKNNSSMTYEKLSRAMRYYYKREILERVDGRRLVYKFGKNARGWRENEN
Procedure, shortened: as §1

[7] = target: SPI1 (Homo sapiens, UniProt P17947 1-270)
Procedure, shortened: as §1

[8] = target: SPIB (Homo sapiens, UniProt Q01892 1-262)
SPIB, sequence (Q01892 whole entry): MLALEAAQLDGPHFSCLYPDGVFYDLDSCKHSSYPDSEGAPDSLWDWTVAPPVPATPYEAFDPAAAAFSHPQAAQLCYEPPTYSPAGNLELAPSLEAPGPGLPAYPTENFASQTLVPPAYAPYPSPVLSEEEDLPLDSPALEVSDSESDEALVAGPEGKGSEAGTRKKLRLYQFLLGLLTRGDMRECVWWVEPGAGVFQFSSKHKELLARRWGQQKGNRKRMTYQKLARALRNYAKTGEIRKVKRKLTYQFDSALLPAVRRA
Procedure, shortened: as §1

[9] = target: T6, ELK3 (Homo sapiens, UniProt P41970 1-407)
T6 sequence: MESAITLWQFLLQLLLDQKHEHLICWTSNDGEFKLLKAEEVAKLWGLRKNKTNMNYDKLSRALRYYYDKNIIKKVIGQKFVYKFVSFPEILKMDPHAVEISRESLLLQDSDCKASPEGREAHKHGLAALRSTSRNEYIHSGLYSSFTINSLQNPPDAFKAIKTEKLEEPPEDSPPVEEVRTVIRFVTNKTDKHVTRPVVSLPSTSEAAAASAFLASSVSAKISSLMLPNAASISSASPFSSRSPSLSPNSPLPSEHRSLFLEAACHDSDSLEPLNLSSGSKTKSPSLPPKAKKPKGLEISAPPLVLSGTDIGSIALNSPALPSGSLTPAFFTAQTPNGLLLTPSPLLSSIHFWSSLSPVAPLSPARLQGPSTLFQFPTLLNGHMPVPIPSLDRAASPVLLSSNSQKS
Procedure, shortened: as §1

| Sequence | binding signal [1] | binding signal [2] | binding signal [3] | binding signal [4] | binding signal [5] | binding signal [6] | binding signal [7] | binding signal [8] | binding signal [9] |
| --- | --- | --- | --- | --- | --- | --- | --- | --- | --- |
| ATCACT | 1.19 fold enrichment (6-mer frequency, TF over GST control) | 1.16 fold enrichment (6-mer frequency, TF over GST control) | 1.19 fold enrichment (6-mer frequency, TF over GST control) | 1.28 fold enrichment (6-mer frequency, TF over GST control) | 1.34 fold enrichment (6-mer frequency, TF over GST control) | 1.15 fold enrichment (6-mer frequency, TF over GST control) | 1.32 fold enrichment (6-mer frequency, TF over GST control) | 1.38 fold enrichment (6-mer frequency, TF over GST control) | 1.18 fold enrichment (6-mer frequency, TF over GST control) |
| GGATCC | 1.15 fold enrichment (6-mer frequency, TF over GST control) | 1.13 fold enrichment (6-mer frequency, TF over GST control) | 1.18 fold enrichment (6-mer frequency, TF over GST control) | 1.25 fold enrichment (6-mer frequency, TF over GST control) | 1.18 fold enrichment (6-mer frequency, TF over GST control) | 1.16 fold enrichment (6-mer frequency, TF over GST control) | 1.06 fold enrichment (6-mer frequency, TF over GST control) | 1.24 fold enrichment (6-mer frequency, TF over GST control) | 1.07 fold enrichment (6-mer frequency, TF over GST control) |
| TCCGTT | 1.44 fold enrichment (6-mer frequency, TF over GST control) | 1.61 fold enrichment (6-mer frequency, TF over GST control) | 1.42 fold enrichment (6-mer frequency, TF over GST control) | 1.68 fold enrichment (6-mer frequency, TF over GST control) | 1.34 fold enrichment (6-mer frequency, TF over GST control) | 1.4 fold enrichment (6-mer frequency, TF over GST control) | 1.53 fold enrichment (6-mer frequency, TF over GST control) | 1.53 fold enrichment (6-mer frequency, TF over GST control) | 1.54 fold enrichment (6-mer frequency, TF over GST control) |
| CCGTAC | 1.39 fold enrichment (6-mer frequency, TF over GST control) | 1.25 fold enrichment (6-mer frequency, TF over GST control) | 1.33 fold enrichment (6-mer frequency, TF over GST control) | 1.3 fold enrichment (6-mer frequency, TF over GST control) | 1.45 fold enrichment (6-mer frequency, TF over GST control) | 1.33 fold enrichment (6-mer frequency, TF over GST control) | 1.22 fold enrichment (6-mer frequency, TF over GST control) | 1.15 fold enrichment (6-mer frequency, TF over GST control) | 1.28 fold enrichment (6-mer frequency, TF over GST control) |
| ACCCCC | 1.17 fold enrichment (6-mer frequency, TF over GST control) | 1.16 fold enrichment (6-mer frequency, TF over GST control) | 1.21 fold enrichment (6-mer frequency, TF over GST control) | 1.16 fold enrichment (6-mer frequency, TF over GST control) | 1.09 fold enrichment (6-mer frequency, TF over GST control) | 1.12 fold enrichment (6-mer frequency, TF over GST control) | 1.14 fold enrichment (6-mer frequency, TF over GST control) | 1.21 fold enrichment (6-mer frequency, TF over GST control) | 1.18 fold enrichment (6-mer frequency, TF over GST control) |
| TAATGA | 1.09 fold enrichment (6-mer frequency, TF over GST control) | 1.21 fold enrichment (6-mer frequency, TF over GST control) | 1.26 fold enrichment (6-mer frequency, TF over GST control) | 1.02 fold enrichment (6-mer frequency, TF over GST control) | 1.1 fold enrichment (6-mer frequency, TF over GST control) | 1.2 fold enrichment (6-mer frequency, TF over GST control) | 1.22 fold enrichment (6-mer frequency, TF over GST control) | 1.16 fold enrichment (6-mer frequency, TF over GST control) | 1.21 fold enrichment (6-mer frequency, TF over GST control) |
| TCACCC | 1.23 fold enrichment (6-mer frequency, TF over GST control) | 1.23 fold enrichment (6-mer frequency, TF over GST control) | 1.21 fold enrichment (6-mer frequency, TF over GST control) | 1.13 fold enrichment (6-mer frequency, TF over GST control) | 1.2 fold enrichment (6-mer frequency, TF over GST control) | 1.06 fold enrichment (6-mer frequency, TF over GST control) | 1.12 fold enrichment (6-mer frequency, TF over GST control) | 1.2 fold enrichment (6-mer frequency, TF over GST control) | 1.15 fold enrichment (6-mer frequency, TF over GST control) |
